Sampled rows, rich in hits. Any-hit rate of the full collection: about 19%.
IL-1B inflam inh: inhibitors of inflammasome signaling (IL-1 beta secretion). THP-1 LPS/ATP IL-1B secretion, AlphaLISA, 16 h; stronger effect = lower value. activity change, % at 57.5 µM. actives 4.7% (n = 360,000). AID 743279; in the data active means activity change below about -50%; inconclusive means mostly about -30% to -49%
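Secreted IL-1B measured by AlphaLISA bead assay after 16 h compound exposure of THP-1 cells; compounds (final up to 57.5 uM) added 1 h before LPS (250 ng/mL) and ATP (1.25 mM) stimulation; lower signal means less secretion.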
ELG1 DNA repair: blocks ELG1-dependent DNA repair in HEK293T cells. HEK293T ELG1-luciferase reporter, luminescence, 16 h; DNA damage induced by 5-fluorouridine. Potency, µM (series often up to 46.1 µM), most hits filed as inhibitors. actives 2.3% (n = 330,000); further: nearly all actives have a fitted effect of over 55% in size
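Cells (2,000 per well) received 5-fluorouridine plus test compound or DMSO and were incubated 16 hr at 37 °C, 5% CO2. Luciferase activity was read by luminescence 30 min after ONE-Glo addition; signal suppression marked inhibition of damage-induced ELG1 function.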
DT40 TDP1 no CPT: qHTS for Inhibitors of human tyrosyl-DNA phosphodiesterase 1 (TDP1): qHTS in cells in absence of CPT | DT40 Tdp1-/- hTDP1 cells, no CPT, ATP luminescence, 48 h | Potency, µM (highest dose often 46.2 µM), most hits filed as inhibitors | actives 15% (n = 420,000) | AID 686978, 2013; further: nearly all actives have a fitted effect of over 55% in size
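Seeded 400 DT40-hTDP1 cells/well (vehicle DMSO, no 20 nM CPT); pinned compounds; ≥48 hr at 37 °C; CellTiter-Glo luminescence as viability measure.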
HT1080NT lethal: kills 2HG-producing HT-1080-NT fibrosarcoma cells | Potency, µM (highest dose often 46.1 µM), usual class: cytotoxic | HT-1080-NT fibrosarcoma viability, CellTiter-Glo ATP luminescence, 48 h | actives 1.6% (n = 360,000);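 further: NT is the 2HG producing partner of a matched IDH1 knockdown line; nearly all actives have a fitted effect of over 55% in size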
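HT-1080-NT fibrosarcoma cells (2HG-overproducing), 750 cells/well in RPMI with 5% FBS, dosed after 2 h and incubated 48 h at 37C. CellTiter-Glo luminescence normalized to DMSO and no-cell wells; concentration-response curves fitted and classed.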
HT1080 IDH1KD tx: kills HT-1080 cells with IDH1 knockdown; AID 686971; HT-1080 IDH1 knockdown viability, ATP luminescence, 48 h; actives 2% (n = 360,000); Potency, µM (top dose mostly 46.1 µM), usual class: cytotoxic
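Cytotoxicity counter-line: IDH1KD HT-1080, 48 h, CellTiter-Glo. Curves classed by r2, magnitude and activity.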
TDP1 cell CPT: growth inhibition of DT40 Tdp1-/-;hTDP1 cells with camptothecin (screen for TDP1 inhibitors); actives 12% (n = 420,000); AID 686979; Potency, µM (titrated, usually from 46.2 µM), usual class: inhibitors; chicken DT40 Tdp1-/-;hTDP1 cells + 20 nM CPT, ATP luminescence, 48 h; further: nearly all actives have a fitted effect of over 55% in size
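Chicken DT40 Tdp1-/- cells complemented with human TDP1, 400 cells/well, exposed to compounds plus 20 nM camptothecin for at least 48 h at 37 C; viability read as ATP content by CellTiter-Glo luminescence.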
A number is an active result; n = inactive; u = inconclusive; x = no result shown. Unless noted, the call rests on the fitted dose curve; in most records, active means well fitted curve in the direction sought with a large enough effect; inconclusive means small, poorly fitted or top-dose-only effect, or another doubt; inactive means no such curve, though single readings can be large; an effect the other way counts as inactive or inconclusive.

SMILES	IL-1B inflam inh	ELG1 DNA repair	DT40 TDP1 no CPT	HT1080NT lethal	HT1080 IDH1KD tx	TDP1 cell CPT
O=C(/C=C/c1ccc2c(c1)OCO2)c1cccs1	x	x	6µM	x	x	3.3µM
Cc1cc(S(=O)(=O)Nc2ccc(C(=O)NCC(c3ccco3)N(C)C)cc2)ccc1F (stereo not given)	n	n	n	n	n	n
COc1cccc(C(=O)N2CCc3cc(OC)c(OC)cc3C2COc2ccc3c(C)cc(=O)oc3c2)c1 (stereo not given)	x	x	10µM	x	x	u
COc1ccc(OC)c(NC(=O)CSc2nc3nc(C)cc(C)n3n2)c1	n	n	n	n	n	n
COC(=O)/C=C1/C(=O)N/C(=N\c2nc(C)cc(C)n2)N1c1ccc(OC)cc1	n	n	n	n	n	n
O=C(c1cn(Cc2ccccc2)nc1-c1ccccc1)N1CCN(c2ccccn2)CC1	n	u	5.8µM	u	16µM	5.8µM
CN1CCN(C(=O)CNC(=O)C23CC4CC(CC(C4)C2)C3)CC1	n	n	n	n	n	n
CCCCNC(=O)CCCCCn1c(=O)[nH]c2ccccc2c1=O	x	x	u	x	x	n
O=C(CSc1n[nH]c(-c2ccc(F)cc2)n1)N1CCN(c2ccc(F)cc2)CC1	x	x	23µM	x	x	16µM
Cc1ccnc(NS(=O)(=O)c2ccc(NC(=O)c3nc(SC(C)C)ncc3Cl)cc2)n1	x	x	u	x	x	n
Cc1ccccc1OCCn1cnc2cc([N+](=O)[O-])ccc2c1=O	n	u	21µM	n	n	18µM
Cc1ccc(-n2ncc3c(N(CC(C)C)CC(C)C)ncnc32)c(C)c1	x	x	u	x	x	21µM
CCOC(=O)c1c(C)[nH]c(C)c1C(=O)COC(=O)[C@@H](NC(=O)c1ccccc1OCC)C(C)C	n	n	20.6µM	u	n	u
Cc1ccc(-c2ccc(=O)n(Cc3c(F)cccc3Cl)n2)cc1	n	n	18.4µM	n	n	u
c1ccc(N/N=C2\CCCc3ccccc32)nc1	n	n	n	n	n	n
O=[N+]([O-])c1cccc(S(=O)(=O)Nc2ccccn2)c1	n	x	n	n	n	n
O=C(C[n+]1cccc(CNC(=O)c2ccc(OC(F)F)cc2)c1)Nc1cccc(C(F)(F)F)c1	-70.9	n	u	n	n	n
O=C(CCC1CCCN(C(=O)CCCc2ccccc2)C1)N1CCN(c2ccccn2)CC1 (stereo not given)	n	u	u	n	n	21µM
CCCCn1c(N)c(N(CCC(C)C)C(=O)C2CCCN(C(=O)c3ccc(Cl)cc3)C2)c(=O)[nH]c1=O (stereo not given)	n	n	n	n	n	n
Brc1ccc2nc(-c3ccccc3)c(Cc3ccsc3)n2c1	n	x	23.1µM	n	n	25.9µM
CCN(Cc1ccccc1)C1CCN(Cc2ccc(SC)cc2)CC1	-72	u	u	n	n	u
Cn1cc(S(=O)(=O)N2CCNCC2)cc1C(N)=O	n	n	n	n	n	n
Cc1ccc(S(=O)(=O)c2nc(S(C)(=O)=O)sc2N2CCC(C)CC2)cc1	-84	n	15µM	n	u	15µM
CCn1c(SCC(=O)c2c(N)n(C3CC3)c(=O)[nH]c2=O)nc2cc(S(N)(=O)=O)ccc21	n	n	n	n	n	n
CC(C)CN(C(=O)CCC(=O)OCc1ccc(Cl)cc1Cl)c1c(N)n(CC(C)C)c(=O)[nH]c1=O	n	n	u	n	n	u
COc1cccc(NC(=O)CN2C(=O)c3cccnc3Oc3ccc(Cl)cc32)c1	n	u	u	n	n	u
O=C(NNC(=O)c1cc(-c2ccccc2)nc2ccccc12)Nc1cccc(Cl)c1	n	u	20.6µM	18.4µM	u	u
COc1ccc(OC)c(NC(=O)Nc2cc(NC(=O)Nc3cc(OC)ccc3OC)c(C)nc2C)c1	n	u	u	18µM	23µM	n
CCCn1c(-c2cccc([N+](=O)[O-])c2)nc2c1c(=O)[nH]c(=O)n2Cc1ccccc1	n	u	16µM	n	n	21µM
